Screening data from PubChem.
Rows were chosen to be rich in hits. Some 5.7% of all compounds tested hit in one or more screens of this group.
KB-3-1 tox: KB-3-1 parental cell cytotoxicity. KB-3-1 viability, CellTiter-Glo ATP luminescence, 72 h. Potency, µM (top dose mostly 46.1 µM), actives largely listed as cytotoxic. actives 1.4% (n = 400,000). AID 1347075; also: potency is read from the fitted curve at half-maximal effect; nearly all actives have a fitted effect of over 60% in size
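Cytotoxicity measured as CellTiter-Glo luminescence after 72 h at 37 C. Compound titrations were pinned onto drug-naive KB-3-1 parental adenocarcinoma cells grown in DMEM with 10% FBS, and normalized data fitted to concentration-response curves.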
KB-V1 MDR tox: kills drug-selected multidrug resistant KB-V1 cells; KB-V1 MDR cells viability, CellTiter-Glo, 72 h; Potency, µM (highest dose often 46.1 µM), usual class: cytotoxic; actives 3.4% (n = 400,000); also: potency is read from the fitted curve at half-maximal effect; nearly all actives have a fitted effect of over 60% in size
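Drug-selected KB-V1 cells, grown in DMEM lacking phenol red with 10% FBS, receive compound titrations; after three days at 37 degrees C, surviving cell ATP is quantified by CellTiter-Glo luminescence and responses normalized and curve-fitted.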
Giardia killer: Giardia lamblia killing | Giardia lamblia trophozoite viability | AID 540267 | actives 0.15% (n = 340,000) | activity change, % at 7.66 µM, hits read low; in the data active = activity change below about -80%; inconclusive = between about -30% and that limit;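 also: parasites exposed to compound for two days anaerobically before the ATP read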
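ATP-content bioluminescence gauges trophozoite survival. Cells (100/well) receive compound and incubate anaerobically for 48 hrs at 37 deg C; detection reagent follows for 15-30 min at room temperature.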
Nrf2 inh: blocks Nrf2 signaling; A549 ARE-Fluc reporter, luciferase luminescence, 18-24 h; Potency, µM (titrated, usually from 46 µM), for the others: at the top dose activity change, negative = inhibition, actives largely listed as inhibitors; actives 2.1% (n = 360,000); AID 504444; also: potency is read from the fitted curve at half-maximal effect; nearly all actives have a fitted effect of over 60% in size
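Reporter: ARE-Fluc in A549. Exposure: 18-24 h, 37 °C, 5% CO2, 5% FBS OPTI-MEM. Readouts: fluorescent cytotoxicity (CellTiter-Fluor), then luminescent Nrf2 signal after BugLite.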
PI4K2A block: PI4K2A (human) kinase inhibition. Q9BTU6. purified PI4K2A, ADP-Glo luminescence, 1 h; hits give low values. activity change, negative = inhibition, % at 76.9 µM. actives 0.13% (n = 420,000); in the data active = activity change below about -50%; inconclusive = mostly about -30% to -49%;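 also: -100% = wells without enzyme as full effect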
Target sequence (Q9BTU6 whole entry, looked up): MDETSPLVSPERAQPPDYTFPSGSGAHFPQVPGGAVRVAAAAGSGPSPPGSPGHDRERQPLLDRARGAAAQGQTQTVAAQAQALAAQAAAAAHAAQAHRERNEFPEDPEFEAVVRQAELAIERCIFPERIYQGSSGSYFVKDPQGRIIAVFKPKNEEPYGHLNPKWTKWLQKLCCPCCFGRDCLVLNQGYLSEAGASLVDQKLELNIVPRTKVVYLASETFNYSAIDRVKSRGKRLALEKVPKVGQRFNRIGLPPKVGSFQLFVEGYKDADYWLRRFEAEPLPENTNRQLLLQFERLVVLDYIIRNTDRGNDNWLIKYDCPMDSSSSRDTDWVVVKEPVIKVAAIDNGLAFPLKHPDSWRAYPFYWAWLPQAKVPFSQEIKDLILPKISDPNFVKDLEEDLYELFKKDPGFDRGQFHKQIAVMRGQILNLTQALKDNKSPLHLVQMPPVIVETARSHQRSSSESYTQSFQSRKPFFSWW
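PI4K2A activity was measured by ADP-Glo luminescence: enzyme (4 ug/mL stock) and phosphatidylinositol (1.2 mM stock) in Tris pH 7.5/MgCl2/EGTA/Triton X-100 buffer were reacted with ATP (300 microM stock) for one hour at ambient temperature.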
A549 viability: kills or reduces viability of A549 cells in Nrf2 counter-screen. actives 0.16% (n = 390,000). A549 ARE-Fluc cells, CellTiter-Fluor viability, 18-24 h. Potency, µM (series often up to 46 µM), inactives show at the top dose activity change, negative = cytotoxicity, actives largely listed as inhibitors; also: potency is read from the fitted curve at half-maximal effect
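Cytotoxicity counterscreen: CellTiter-Fluor fluorescence was measured in A549 ARE_Fluc cells after 18-24 h of compound exposure in a concentration series. The subsequent BugLite luminescent read reports ARE-luciferase activity.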
An asterisk follows results filed as active; i = inactive; ? = inconclusive; nt = no result given; ! = not confirmed by another sample. Unless noted, calls follow the shape of the dose curve; as a rule, active = well fitted curve in the direction sought with a large enough effect; inconclusive = small, poorly fitted or top-dose-only effect, or another doubt; inactive = no such curve, though single readings can be large; an effect the other way counts as inactive or inconclusive. Unless noted, % is scaled to controls: 0 for no effect and ±100 for the full control effect.

SMILES	KB-3-1 tox	KB-V1 MDR tox	Giardia killer	Nrf2 inh	PI4K2A block	A549 viability
COC(=O)[C@]12C[C@H](CC(=O)NCc3cccc(C(F)(F)F)c3)C(=O)N(Cc3ccco3)C1=C[C@H](C1CCCC1)O[C@@H]2C	nt	nt	nt	nt	1.3	nt
CC12CCC(C(=O)N3CCc4ccccc43)(CC1=O)C2(C)C (configuration not stated)	i	?	3.5	12.0%	-4.3	-5.2%
Cc1cc2c(s1)c1cnn(Cc3cc(C(F)(F)F)cc(Cl)c3F)c(=O)c1n2C	nt	nt	nt	-4.8%	nt	0.3%
COc1ccc(N2CCCN(CC(=O)Nc3ccc(Cl)cc3)CC2)cc1	nt	nt	nt	nt	-2.8	nt
CCC(C)(c1nnnn1-c1c(C)cccc1C)N(N=O)c1ccccc1Cl (configuration not stated)	?	18.4µM*	6.3	?	5.7	-0.1%
COc1ccc(-c2cc(C(=O)Nc3cc(C)on3)no2)cc1OC	i	i	7.3	6.0%	2.6	-0.8%
CN(C)c1cccc(F)c1C(=O)NC(=O)Nc1ccc(Cl)cc1	3.66µM*	1.84µM*	-10.7	-13.7%	4.4	-2.5%
c1ccc(-c2ccccc2OCCN2CCCC2)cc1	i	i	-7.9	4.6%	12.5	1.5%
COc1ccc(C2Nc3ccccc3C(=O)N2Cc2ccc(C(C)(C)C)cc2)cc1COc1ccc(NC(C)=O)cc1 (configuration not stated)	nt	nt	nt	18.4µM*	nt	-2.4%
Cc1noc2ncnc(NCCc3ccccc3)c12	?	i	nt	?	2.0	-7.0%
CCCCCCCCCCCCCCCCCCN(CCCCCCCCCCCCCCCCCC)c1ccc(/C=C/c2ccc(C=O)cc2)cc1	i	i	nt	nt	nt	nt
CC/C(=N\NC(=O)CCC(=O)NCc1ccccc1)c1ccc(O)cc1	3.26µM*	i	9.6	-1.1%	-1.7	-11.7%
O=C(NCCc1csc(-c2ccc(C(F)(F)F)cc2)n1)c1ccc(F)c(F)c1	23.1µM*	13µM*	nt	nt	0.8	7.7%
CC1CCC2(CC1)CCN(CCCOC(=O)Nc1cccc(F)c1)C2=O (configuration not stated)	nt	nt	nt	nt	-1.8	nt
Cc1nc2ccccn2c1C(=O)N/N=C/c1ccc2c(c1)OCO2	?	18.4µM*	-1.7	?	0.9	-19.1%
O=C(NC1CCCC1)C(c1ccc(F)cc1)N(Cc1ccc(F)cc1)C(=O)CCl (configuration not stated)	?	18.4µM*	-10.5	3.7%	-1.8	0.2%
c1coc(-c2nnc3n2N=C(c2ccc4ccccc4c2)CS3)c1	nt	nt	nt	nt	-8.2	nt
CCCCCCOC(=O)NC(=N)c1ccc(NCc2nc3cc(C(=O)N(CCC(=O)OCC)c4ccccn4)ccc3n2C)cc1	nt	nt	nt	nt	-0.7	nt
CC(OC(=O)c1cc2sccc2n1C)C(=O)NCCc1ccccc1 (configuration not stated)	i	13µM*	-21.2	?	1.7	-1.2%
COc1ccc2nc(/N=C/c3c(C)[nH]n(-c4ccc(C)cc4)c3=O)sc2c1	?	8.2µM*	-23.7	?	-11.8	1.3%
Cc1ccccc1OCC(=O)Nc1ccccc1N1CCCCC1	?	14.6µM*	2.0	-16.7%	11.5	?
CCc1ccc(S(=O)(=O)Nc2ccc(O)c3c(=O)cc(-c4ccccc4Cl)oc23)cc1	i	i	-17.0	0.0%	3.9	2.1%
COc1cc2ncnc(NCCc3ccccc3)c2cc1OC	?	?	-19.3	23.1µM*	-5.8	-3.8%
O=C(Nc1ccc(C(F)(F)F)cc1)OC1CCC12CCC(c1ccccc1)CC2 (configuration not stated)	nt	nt	nt	nt	-0.1	nt
Nn1c(SCC(=O)Nc2ccc(OCc3ccccc3)cc2)nnc1-c1cc(-c2ccc(F)cc2)n[nH]1	nt	nt	nt	nt	1.8	nt
SMILES	KB-3-1 tox	KB-V1 MDR tox	Giardia killer	Nrf2 inh	PI4K2A block	A549 viability
Cc1ccc(S(=O)(=O)N2CCN(C(=O)CCOc3ccccc3C)CC2)cc1C	i	?	-13.1	?	2.6	-0.9%
CN(C)P(=O)(Nc1cccc2ccccc12)Nc1cccc2ccccc12	i	11.6µM*	0.5	-21.4%	5.4	-1.7%
C=C(C)COc1ccc(-c2nc(N)ncc2-c2ccc(Cl)cc2)c(O)c1	?	23.1µM*	3.2	?	6.4	-18.5%
NS(=O)(=O)c1ccc(N/N=C/c2cn(-c3ccccc3)nc2-c2cccs2)c([N+](=O)[O-])c1	?	i	14.4	10.3µM*	-2.8	13µM*
COc1ccc(CCN(C)C(=O)c2cccc(S(=O)(=O)NCc3ccccc3)c2)cc1OC	i	?	-10.3	?	3.4	-5.5%
CC(C)(C)OC(=O)N1CCC(c2nnc(SCc3ccccc3Cl)o2)CC1	i	9.2µM*	nt	-21.5%	3.4	-3.2%
Cc1cccc(N2CCN(S(=O)(=O)c3cc(-c4cc(C)no4)ccc3C)CC2C)c1 (configuration not stated)	?	?	11.7	7.31µM*	-6.3	-11.8%
CC1CCCCC1NC(=O)CN1CCC(NC(=O)c2ccc([N+](=O)[O-])cc2)CC1 (configuration not stated)	i	?	1.4	7.31µM*	-1.8	-6.1%
O=C1c2ccc(-c3nc4ccccc4o3)cc2C(=O)N1Cc1cccnc1	i	i	9.1	0.5%	0.5	2.0%
COc1ccc(-c2c(-c3ccc4c(c3)OCO4)noc2-c2ccsc2)cn1	i	?	nt	nt	nt	nt
Cc1cccc(NC(=O)c2ccc(Cn3nc(N4CCN(c5ccccc5)CC4)ccc3=O)o2)c1C	i	?	nt	20.6µM*	-9.5	?
Cc1ccc(S(=O)(=O)N2[C@@H](c3ccc(C(C)(C)C)cc3)C(C(=O)O)=CC[C@H]2c2ccc(Cl)c(Cl)c2)cc1	i	i	-3.7	-10.4%	5.8	-2.3%
CCN(CC)C(=O)c1cc(-c2ccc(Br)cc2)on1	i	5.17µM*	-9.3	?	-0.4	-2.7%
O=C(Nc1cc(Sc2ccccn2)cc([N+](=O)[O-])c1)c1ccc(Cl)cc1	20.6µM*	?	-11.7	nt	-3.5	?
Cc1ccc(N(C)S(=O)(=O)c2ccc(-c3cnc(C4CC4)o3)cc2)cc1	3.26µM*!	2.91µM*!	13.6	-3.8%	-2.1	-6.5%
CCOc1ccc(NC(=O)CC2C(=O)N(c3ccccc3)C(=O)N2CCc2cccs2)cc1 (configuration not stated)	i	5.8µM*!	36.7	1.0%	-0.6	-21.1%
O=C(Nc1ccc(-n2cccn2)cc1)C1CCCCN1Cc1cccc2c1OCO2 (configuration not stated)	4.11µM*	?	38.7	3.3%	10.6	-7.4%
CCOC(=O)CC[C@H]1CC[C@]2(CCCN(C(=O)c3ccco3)C2)O1	nt	nt	nt	nt	2.7	nt
Cc1ccc2c(C)nc(N/C(N)=N/S(=O)(=O)c3ccccc3)nc2c1	i	i	16.5	2.9%	-2.4	4.1%
CCn1c(SCC(=O)N2c3ccccc3CCc3ccccc32)nc2c1c(=O)n(C)c(=O)n2C	i	2.06µM*	25.5	?	1.6	0.9%
Cc1ccc(S(=O)(=O)/N=C(\N)Nc2nc(C)c3cc(C)ccc3n2)cc1	i	14.6µM*	15.6	7.6%	0.1	-3.7%
O=S(=O)(c1ccc(F)c(F)c1)N1CCN(CCc2ccccc2)CC1	i	i	-2.9	23.1µM*	-9.6	0.4%
CCC(C)Sc1cc(-c2nc3ccc(C)cn3c2NCc2ccccc2)ccc1OC (configuration not stated)	?	?	41.4	20.6µM*	2.1	16.4µM*
CC1CCc2c(sc3ncnc(SCC(=O)N(C)C4CCS(=O)(=O)C4)c23)C1 (configuration not stated)	i	i	5.3	16.4µM*	-3.5	-4.3%
